Source: the supplement of paper PMC10849652
Of roughly 7,900 targets only a part is listed; those with a hit were picked by preference. About 0.6% of all pairs of compound and target were hits. Values without a mark were called inactive.

Experiments:
Assay in all cases: log2 fold change, soluble protein after heating vs DMSO (PISA); higher = thermal stabilisation; K562 cells, 10 uM, 30 min; active = over 0.2 and 3.5 SD of the protein, either way, in both replicates (recomputed)
[1] = compound: CS(=O)(=O)c1ccc(-c2cnc(N)c(C(=O)Nc3ccccc3)n2)cc1
Method in brief: (§1)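 Values are thermal stability changes relative to control samples and are taken from duplicates. They are stated as log2 fold changes. Before quantification by TMTpro 16plex LC-MS/MS with equalised channel sums, K562 cells at 2×10^6 cells/mL were treated with 10 μM compound for 30 min, heated in aliquots for 3 min across 48°C-58°C, pooled, extracted in PBS with 0.5% NP-40 at 4°C, and centrifuged at 21,000xg for 90 min to give the soluble supernatant.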

crizotinib = compound: C[C@@H](Oc1cc(-c2cnn(C3CCNCC3)c2)cnc1N)c1c(Cl)ccc(F)c1Cl [crizotinib]
Method in brief: as §1

[2] = compound: C[C@@H]1COCCN1C2=NC(=NC(=C2)C3(CC3)S(=O)(=O)C)C4=C5C=CNC5=CC=C4
Method in brief: as §1

[3] = compound: C[C@H](C1=CC=C(C=C1)C(=O)NC2=C3C=CNC3=NC=C2)N
Method in brief: as §1

duvelisib = compound: C[C@H](Nc1ncnc2nc[nH]c12)c1cc2cccc(Cl)c2c(=O)n1-c1ccccc1 [duvelisib]
Method in brief: as §1

gandotinib = compound: Cc1cc(Nc2cc(CN3CCOCC3)c3nc(C)c(Cc4ccc(Cl)cc4F)n3n2)n[nH]1 [gandotinib]
Method in brief: as §1

tozasertib = compound: Cc1cc(Nc2cc(N3CCN(C)CC3)nc(Sc3ccc(NC(=O)C4CC4)cc3)n2)n[nH]1 [tozasertib]
Method in brief: as §1

[4] = compound: Cc1cc(SCc2sc(-c3ccc(C(F)(F)F)cc3)nc2C)ccc1OCC(=O)O
Method in brief: as §1

doramapimod = compound: Cc1ccc(-n2nc(C(C)(C)C)cc2NC(=O)Nc2ccc(OCCN3CCOCC3)c3ccccc23)cc1 [doramapimod]
Method in brief: as §1

ispinesib = compound: Cc1ccc(C(=O)N(CCCN)[C@@H](c2nc3cc(Cl)ccc3c(=O)n2Cc2ccccc2)C(C)C)cc1 [ispinesib]
Method in brief: as §1

bafetinib = compound: Cc1ccc(NC(=O)c2ccc(CN3CC[C@H](N(C)C)C3)c(C(F)(F)F)c2)cc1Nc1nccc(-c2cncnc2)n1 [bafetinib]
Method in brief: as §1

[5] = compound: Cc1cccc(CC(=O)N2CCc3c2ccc(-c2cn(C)c4ncnc(N)c24)c3F)n1
Method in brief: as §1

nilotinib = compound: Cc1cn(-c2cc(NC(=O)c3ccc(C)c(Nc4nccc(-c5cccnc5)n4)c3)cc(C(F)(F)F)c2)cn1 [nilotinib]
Method in brief: as §1

[6] = compound: Cc1nc(Nc2n[nH]c3c2CN(C(=O)N[C@H](CN(C)C)c2ccccc2)C3(C)C)c2sccc2n1
Method in brief: as §1

dasatinib = compound: Cc1nc(Nc2ncc(C(=O)Nc3c(C)cccc3Cl)s2)cc(N2CCN(CCO)CC2)n1 [dasatinib]
Method in brief: as §1

[7] = compound: Cc1ncc(-c2ccnc(Nc3ccc(S(C)(=O)=O)cc3)n2)n1C(C)C
Method in brief: as §1

[8] = compound: Cn1cc(-c2ccc3c(c2)CCN3C(=O)Cc2cccc(C(F)(F)F)c2)c2c(N)ncnc21
Method in brief: as §1

[9] = compound: Cn1cc(-c2ccc3nnc(C(F)(F)c4ccc5ncccc5c4)n3n2)cn1
Method in brief: as §1

tipifarnib = compound: Cn1cncc1[C@@](N)(c1ccc(Cl)cc1)c1ccc2c(c1)c(-c1cccc(Cl)c1)cc(=O)n2C [tipifarnib]
Method in brief: as §1

mubritinib = compound: FC(F)(F)c1ccc(/C=C/c2nc(COc3ccc(CCCCn4ccnn4)cc3)co2)cc1 [mubritinib]
Method in brief: as §1

Sequence of UniProt P43362 (P43362 whole entry, looked up): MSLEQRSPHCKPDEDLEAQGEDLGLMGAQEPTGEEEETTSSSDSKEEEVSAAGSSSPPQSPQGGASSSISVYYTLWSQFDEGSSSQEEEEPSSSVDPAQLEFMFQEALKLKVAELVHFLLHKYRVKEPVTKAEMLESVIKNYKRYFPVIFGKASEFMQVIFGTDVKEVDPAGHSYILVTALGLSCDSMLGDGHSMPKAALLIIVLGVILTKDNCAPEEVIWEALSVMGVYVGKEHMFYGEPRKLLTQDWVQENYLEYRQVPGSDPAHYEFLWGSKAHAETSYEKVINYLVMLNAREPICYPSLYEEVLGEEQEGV
Sequence of UniProt Q96GA3 (Q96GA3 whole entry, looked up): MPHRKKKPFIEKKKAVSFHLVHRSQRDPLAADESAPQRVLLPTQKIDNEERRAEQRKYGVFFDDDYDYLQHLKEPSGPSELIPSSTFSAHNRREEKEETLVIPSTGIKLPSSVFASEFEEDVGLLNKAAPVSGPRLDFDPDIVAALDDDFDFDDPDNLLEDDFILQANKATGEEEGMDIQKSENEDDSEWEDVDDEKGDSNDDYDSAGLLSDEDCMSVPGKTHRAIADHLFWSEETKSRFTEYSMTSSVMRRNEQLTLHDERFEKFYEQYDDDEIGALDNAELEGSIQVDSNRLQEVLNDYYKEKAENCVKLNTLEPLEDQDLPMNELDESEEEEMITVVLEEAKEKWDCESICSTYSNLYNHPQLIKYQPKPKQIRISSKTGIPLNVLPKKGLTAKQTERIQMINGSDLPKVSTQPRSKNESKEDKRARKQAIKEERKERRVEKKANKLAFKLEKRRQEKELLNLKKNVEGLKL
Sequence of UniProt Q14693 (Q14693 whole entry, looked up): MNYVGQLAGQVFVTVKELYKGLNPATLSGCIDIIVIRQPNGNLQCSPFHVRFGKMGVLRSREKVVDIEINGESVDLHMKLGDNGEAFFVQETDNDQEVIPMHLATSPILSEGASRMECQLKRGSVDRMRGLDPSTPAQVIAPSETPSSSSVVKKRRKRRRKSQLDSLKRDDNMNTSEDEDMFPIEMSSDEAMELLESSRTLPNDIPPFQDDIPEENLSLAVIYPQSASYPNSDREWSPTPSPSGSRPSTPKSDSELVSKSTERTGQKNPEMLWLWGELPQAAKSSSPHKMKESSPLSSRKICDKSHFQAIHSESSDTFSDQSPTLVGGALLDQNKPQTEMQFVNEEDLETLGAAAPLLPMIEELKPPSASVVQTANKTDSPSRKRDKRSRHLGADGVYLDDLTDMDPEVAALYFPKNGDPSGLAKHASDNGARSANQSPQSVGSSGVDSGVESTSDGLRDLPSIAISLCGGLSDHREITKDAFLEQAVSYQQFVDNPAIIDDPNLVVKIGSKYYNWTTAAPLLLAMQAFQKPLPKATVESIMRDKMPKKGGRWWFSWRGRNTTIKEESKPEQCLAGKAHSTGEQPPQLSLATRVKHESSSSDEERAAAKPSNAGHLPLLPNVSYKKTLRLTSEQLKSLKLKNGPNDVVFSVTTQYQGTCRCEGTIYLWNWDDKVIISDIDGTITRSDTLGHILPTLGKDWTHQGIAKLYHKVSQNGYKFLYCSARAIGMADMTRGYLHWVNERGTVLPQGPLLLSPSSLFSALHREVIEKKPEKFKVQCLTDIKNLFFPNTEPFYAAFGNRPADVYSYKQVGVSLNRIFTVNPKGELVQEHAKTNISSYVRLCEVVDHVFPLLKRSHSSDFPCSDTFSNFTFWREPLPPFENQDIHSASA
Sequence of UniProt Q9H6V9 (Q9H6V9 whole entry, looked up): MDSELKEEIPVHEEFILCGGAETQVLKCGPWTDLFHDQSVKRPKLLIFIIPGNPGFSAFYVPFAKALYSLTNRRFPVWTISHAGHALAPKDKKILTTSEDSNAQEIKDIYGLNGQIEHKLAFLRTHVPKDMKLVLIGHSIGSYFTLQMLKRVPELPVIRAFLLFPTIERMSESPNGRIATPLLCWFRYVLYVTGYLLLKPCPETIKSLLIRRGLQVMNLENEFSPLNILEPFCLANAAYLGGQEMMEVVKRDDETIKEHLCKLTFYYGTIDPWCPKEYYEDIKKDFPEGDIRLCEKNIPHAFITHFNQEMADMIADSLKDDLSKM
Sequence of UniProt Q13123 (Q13123 whole entry, looked up): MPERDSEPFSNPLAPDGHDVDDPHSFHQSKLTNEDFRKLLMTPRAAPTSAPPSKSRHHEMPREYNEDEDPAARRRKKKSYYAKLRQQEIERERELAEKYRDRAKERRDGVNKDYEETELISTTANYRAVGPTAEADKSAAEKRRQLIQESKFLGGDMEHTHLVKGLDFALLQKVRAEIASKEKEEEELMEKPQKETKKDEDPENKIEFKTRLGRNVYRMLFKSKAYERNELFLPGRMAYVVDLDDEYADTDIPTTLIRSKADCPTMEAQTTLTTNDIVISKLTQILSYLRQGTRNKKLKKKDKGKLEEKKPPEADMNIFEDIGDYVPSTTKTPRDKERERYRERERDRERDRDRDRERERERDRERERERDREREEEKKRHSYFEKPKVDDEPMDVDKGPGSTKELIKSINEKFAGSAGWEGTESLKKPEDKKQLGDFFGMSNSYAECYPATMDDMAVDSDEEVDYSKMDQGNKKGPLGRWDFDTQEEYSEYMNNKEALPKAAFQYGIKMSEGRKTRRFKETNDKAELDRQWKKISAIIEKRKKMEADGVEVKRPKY
Sequence of UniProt P27816 (P27816 whole entry, looked up): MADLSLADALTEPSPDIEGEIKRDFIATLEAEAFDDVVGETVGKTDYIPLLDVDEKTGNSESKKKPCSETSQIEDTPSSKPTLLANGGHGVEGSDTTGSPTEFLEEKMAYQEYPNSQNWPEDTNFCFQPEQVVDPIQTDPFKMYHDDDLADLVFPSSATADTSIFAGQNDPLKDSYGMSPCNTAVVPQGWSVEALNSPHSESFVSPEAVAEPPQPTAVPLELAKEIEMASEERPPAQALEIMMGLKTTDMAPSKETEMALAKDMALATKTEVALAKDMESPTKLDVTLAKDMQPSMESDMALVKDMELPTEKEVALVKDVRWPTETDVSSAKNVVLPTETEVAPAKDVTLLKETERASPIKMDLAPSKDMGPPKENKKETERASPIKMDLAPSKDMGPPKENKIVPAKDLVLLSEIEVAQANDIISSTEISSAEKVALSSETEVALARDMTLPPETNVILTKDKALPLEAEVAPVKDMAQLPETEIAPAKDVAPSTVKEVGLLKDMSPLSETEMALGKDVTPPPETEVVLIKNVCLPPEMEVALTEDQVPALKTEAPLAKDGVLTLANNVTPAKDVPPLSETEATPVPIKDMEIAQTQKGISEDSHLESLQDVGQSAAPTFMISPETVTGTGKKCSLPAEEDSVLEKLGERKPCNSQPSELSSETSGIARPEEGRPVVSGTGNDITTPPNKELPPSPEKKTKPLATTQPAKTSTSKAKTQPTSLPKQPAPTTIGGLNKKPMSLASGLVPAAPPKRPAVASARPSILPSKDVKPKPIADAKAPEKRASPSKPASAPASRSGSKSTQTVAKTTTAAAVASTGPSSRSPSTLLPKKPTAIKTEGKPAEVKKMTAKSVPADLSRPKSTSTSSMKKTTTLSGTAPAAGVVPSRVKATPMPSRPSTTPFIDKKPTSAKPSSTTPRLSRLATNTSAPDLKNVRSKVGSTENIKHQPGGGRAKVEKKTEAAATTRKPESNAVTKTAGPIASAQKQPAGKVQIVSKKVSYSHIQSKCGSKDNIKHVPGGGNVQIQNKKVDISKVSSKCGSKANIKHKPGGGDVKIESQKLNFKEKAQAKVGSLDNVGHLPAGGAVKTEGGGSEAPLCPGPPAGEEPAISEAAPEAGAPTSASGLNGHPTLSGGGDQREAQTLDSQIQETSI
Sequence of UniProt Q9UI26 (Q9UI26 whole entry, looked up): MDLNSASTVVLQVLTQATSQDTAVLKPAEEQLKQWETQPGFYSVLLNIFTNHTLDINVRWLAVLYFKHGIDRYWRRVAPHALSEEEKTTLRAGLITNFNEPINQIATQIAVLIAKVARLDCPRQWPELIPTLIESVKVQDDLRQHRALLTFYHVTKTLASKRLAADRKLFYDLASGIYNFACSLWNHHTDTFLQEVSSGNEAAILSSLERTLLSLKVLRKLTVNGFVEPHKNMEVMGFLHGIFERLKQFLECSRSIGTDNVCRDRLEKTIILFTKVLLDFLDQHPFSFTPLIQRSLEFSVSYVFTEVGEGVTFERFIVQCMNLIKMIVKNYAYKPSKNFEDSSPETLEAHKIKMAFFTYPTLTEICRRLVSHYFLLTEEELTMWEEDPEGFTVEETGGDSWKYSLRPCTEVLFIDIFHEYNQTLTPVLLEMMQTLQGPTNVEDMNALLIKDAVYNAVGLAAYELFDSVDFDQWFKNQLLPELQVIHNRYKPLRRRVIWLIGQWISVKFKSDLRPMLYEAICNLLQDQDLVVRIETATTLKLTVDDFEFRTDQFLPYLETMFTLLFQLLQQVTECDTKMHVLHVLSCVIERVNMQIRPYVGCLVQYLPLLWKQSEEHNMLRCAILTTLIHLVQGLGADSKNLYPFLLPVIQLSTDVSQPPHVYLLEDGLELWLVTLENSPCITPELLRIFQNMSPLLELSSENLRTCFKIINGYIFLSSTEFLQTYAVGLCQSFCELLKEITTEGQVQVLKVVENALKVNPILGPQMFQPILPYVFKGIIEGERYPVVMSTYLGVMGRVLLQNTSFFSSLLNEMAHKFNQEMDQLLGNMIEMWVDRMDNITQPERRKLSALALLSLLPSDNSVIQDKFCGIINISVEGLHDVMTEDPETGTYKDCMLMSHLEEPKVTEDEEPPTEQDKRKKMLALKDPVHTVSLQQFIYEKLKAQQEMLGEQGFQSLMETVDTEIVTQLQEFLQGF
Sequence of UniProt Q8WV07 (Q8WV07 whole entry, looked up): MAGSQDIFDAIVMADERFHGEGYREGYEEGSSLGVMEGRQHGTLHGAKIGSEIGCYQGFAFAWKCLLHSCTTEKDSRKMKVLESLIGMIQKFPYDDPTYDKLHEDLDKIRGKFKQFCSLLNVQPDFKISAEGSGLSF

Target	log2 fold change [1]	log2 fold change (crizotinib)	log2 fold change [2]	log2 fold change [3]	log2 fold change (duvelisib)	log2 fold change (gandotinib)	log2 fold change (tozasertib)	log2 fold change [4]	log2 fold change (doramapimod)	log2 fold change (ispinesib)	log2 fold change (bafetinib)	log2 fold change [5]	log2 fold change (nilotinib)	log2 fold change [6]	log2 fold change (dasatinib)	log2 fold change [7]	log2 fold change [8]	log2 fold change [9]	log2 fold change (tipifarnib)	log2 fold change (mubritinib)
KSR1 (UniProt Q8IVT5)	-0.017	-0.287	0.036	0.047	0.031	-0.067	-0.221	-0.017	0.052	-0.113	0.035	-0.052	-0.052	-0.303	-0.228	-0.021	0.003	-0.129	-0.086	-0.233
KPNB1 (UniProt Q14974)	-0.027	-0.201	-0.038	0.047	-0.045	-0.09	0.094	0.083	0.026	-0.225	0.029	0.029	-0.129	-0.09	-0.072	-0.018	-0.09	-0.045	-0.12	0.019
MIER1 isoform 12 (UniProt Q8N108)	0.009	-0.027	0.035	-0.034	-0.012	-0.004	-0.021	0.035	0.026	-0.029	-0.016	0.031	0.012	-0.083	-0.028	-0.061	0.056	-0.041	-0.004	0.052
INTS7 (UniProt Q9NVH2)	0.009	-0.133	-0.053	-0.054	0	0.211	0.008	0.014	-0.091	-0.036	0.02	0.033	-0.054	-0.025	-0.109	0.114	-0.021	0.017	-0.132	-0.123
LTO1 (UniProt Q8WV07)	0.011	0.048	-0.083	-0.063	0.078	-0.026	-0.007	-0.042	0.032	0.051	-0.013	-0.004	-0.036	-0.072	0	0.039	-0.025	-0.02	-0.063	0.038
IPO11 isoform 2 (UniProt Q9UI26)	0.037	0	-0.015	-0.082	0.041	-0.076	0.025	0.007	-0.028	0.051	-0.056	0.045	0.012	-0.03	-0.049	0.039	-0.008	-0.029	-0.132	0.069
LDAH isoform 2 (UniProt Q9H6V9)	0.052	-0.308 (active)	0.064	-0.035	0.001	-0.001	-0.047	0.204	0.019	-0.438 (active)	-0.188	-0.027	0.175	-0.122	-0.215	-0.035	0.082	-0.025	0.076	0.094
KIF1B isoform 4 (UniProt O60333)	0.002	-0.067	0.048	0.035	0.011	-0.043	0.03	0.052	0.029	-0.149	-0.056	-0.004	0.01	0.073	-0.066	-0.064	-0.044	0.033	-0.004	-0.004
MAP4 (UniProt P27816)	-0.004	0.012	-0.025	-0.035	-0.03	0.006	-0.023	-0.051	0.008	-0.014	0.008	0.005	0.008	0.008	0.049	-0.01	-0.033	-0.029	0	-0.007
KTN1 (UniProt Q86UP2)	-0.016	-0.078	-0.028	0.122	-0.027	-0.047	-0.007	0.097	0.094	-0.207	0.042	0.013	-0.117	0.055	-0.013	0.063	-0.081	-0.03	-0.064	-0.032
ME2 (UniProt P23368)	-0.027	0.282 (active)	-0.048	0.009	0.043	-0.016	-0.001	-0.002	-0.016	0.334 (active)	-0.012	-0.087	0.138	0.029	-0.052	-0.015	-0.076	0.001	0.107	-0.074
MAGEA9 (UniProt P43362)	0.005	0.008	0.082	-0.028	0.12	-0.095	0.168	-0.029	0	-0.001	0.03	-0.02	0.021	-0.006	0.074	-0.034	0.065	-0.024	-0.008	-0.048
LTV1 (UniProt Q96GA3)	0.006	-0.143	-0.189	0.294	-0.087	0.199	0.035	0.009	0.128	-0.271	0.137	-0.039	-0.047	0.137	0.025	0.009	-0.112	-0.09	0.064	0.042
LPIN1 isoform 7 (UniProt Q14693)	0	-0.184	-0.034	0.031	-0.052	-0.079	-0.021	-0.043	0.067	-0.037	-0.076	0.051	-0.038	0.046	-0.016	-0.079	-0.025	-0.058	-0.019	0.095
IWS1 (UniProt Q96ST2)	0.077	0.146	0.132	0.119	0.028	0.108	0.058	0.062	-0.134	0.061	0.018	-0.022	-0.024	0.092	-0.054	0.311 (active)	-0.013	0.022	-0.021	0.035
IK (UniProt Q13123)	-0.041	0.021	-0.037	0.186	0.034	0.022	0.05	-0.007	0.016	0.065	0.013	-0.01	-0.062	-0.067	-0.025	0.037	-0.007	-0.109	0.003	-0.067
